Screening data: PubChem, several laboratories
ADAM10 inh – ADAM10 inhibition, QFRET primary screen | 370,000 tested, 0.62% active | inhibition, % at 7 µM | recombinant ADAM10, EDANS/DABCYL FRET peptide cleavage, 3 h;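 active = inhibition above a per-campaign cutoff equal to the mean of compounds falling between control-based bounds plus 3 SD, cut at about 20% in these data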;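 also: 0% = DMSO wells while the 100% control is not disclosed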
rCAG RNA binder – r(CAG) repeat RNA binding. TO-PRO-1 dye displacement fluorescence. inhibition, % at 3 µM. 370,000 tested, 1.3% active. AID 651821;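 active = inhibition above the plate cutoff, the mean of all test compounds on that plate plus 3 SD, cut at about 35% in these data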;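 also: 0% = DMSO alone and 100% = 100 µM mitoxantrone as full dye displacement; higher means more dye released from RNA so lower well fluorescence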
ADAM17 inh – ADAM17 inhibition, QFRET primary screen. P78536. recombinant ADAM17, EDANS/DABCYL FRET peptide cleavage. inhibition, % at 6.95 µM. 370,000 tested, 0.83% active. AID 720648;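 active = inhibition above the mean of compounds lying between control limits plus 3 SD, set per campaign, cut at about 8.5% in these data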;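 also: 0% = DMSO-only wells as the low control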
Target sequence (P78536 215-824 limits assumed): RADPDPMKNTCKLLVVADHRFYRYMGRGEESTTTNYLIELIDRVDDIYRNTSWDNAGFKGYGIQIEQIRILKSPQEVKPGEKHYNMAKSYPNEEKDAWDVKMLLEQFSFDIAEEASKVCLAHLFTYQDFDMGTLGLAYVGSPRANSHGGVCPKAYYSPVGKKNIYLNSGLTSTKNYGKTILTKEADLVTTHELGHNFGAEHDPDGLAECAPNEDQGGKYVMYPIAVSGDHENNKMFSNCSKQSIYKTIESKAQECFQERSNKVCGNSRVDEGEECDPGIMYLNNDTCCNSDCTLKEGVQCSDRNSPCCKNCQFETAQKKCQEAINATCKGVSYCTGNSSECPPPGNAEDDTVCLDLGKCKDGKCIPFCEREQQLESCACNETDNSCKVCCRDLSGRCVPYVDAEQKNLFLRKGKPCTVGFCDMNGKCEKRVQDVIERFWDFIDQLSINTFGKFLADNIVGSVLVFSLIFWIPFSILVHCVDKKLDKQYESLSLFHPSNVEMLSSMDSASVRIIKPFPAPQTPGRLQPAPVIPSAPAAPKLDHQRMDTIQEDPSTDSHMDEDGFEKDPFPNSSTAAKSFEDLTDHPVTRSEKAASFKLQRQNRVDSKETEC
NR3A LBD binder – modulates the human NR3A ligand-binding domain; NR3A LBD differential scanning fluorimetry, Tm shift; 0% = protein alone, 100% = glycine-bound protein; Tm shift relative to glycine control, % at 25 µM; 340,000 tested, 2.5% active;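 active = melting temperature shift of at least 10% of the positive control shift, at one fixed dose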
AHR activator – human AHR activation. 320,000 tested, 2.5% active. activation, % at 5 µM. AID 2796. AHR-responsive luciferase reporter cells, luminescence; in the data active = activation above about 47%;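 also: 0% = vehicle wells and 100% = reference agonist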
proKLK7 act – activates the human kallikrein-7 zymogen; 370,000 tested, 0.9% active; P49862; activation, % at 7 µM; purified proKLK7, EDANS-DABCYL substrate fluorescence; 100% is mature enzyme control, 0% vehicle;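 active = activation above the mean of all tested compounds plus 3 SD, computed per campaign excluding outliers beyond control limits, cut at about 13% in these data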
KLK7 act conf – confirmation of human kallikrein-7 zymogen activators; shares compounds with proKLK7 act; purified proKLK7, EDANS-DABCYL substrate fluorescence; scaled: vehicle 0, mature enzyme 100; activation, % at 7 µM; 3,200 tested, 68% active; AID 686949;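 active = activation, as change over the incubation, above the mean of all tested compounds plus 3 SD, cut at about 13% in these data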
EDANS-DABCYL int – fluorescence interference counter-screen for KLK7 activators. shares compounds with proKLK7 act. EDANS-DABCYL substrate fluorescence interference, no enzyme, 4 h; solvent 0%, active enzyme control 100%. activation, % at 7 µM. 3,200 tested, 80% active. AID 686952;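 active = activation above the all-compound mean plus 3 SD, ignoring values outside control-based bounds, cut at about 4.8% in these data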;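 also: value is the 4 h activation minus the activation read at time zero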
EDANS interf – counter-screen for kallikrein-7 activators: EDANS-DABCYL interference, dose response; shares compounds with proKLK7 act; EDANS-DABCYL peptide fluorescence interference, no enzyme; EC50, µM; 250 tested, 20% active; AID 720493;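 active = compounds that raise the fluorescence signal in this interference counterscreen, with EC50 at or below 10 µM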;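 also: intact quenched peptide substrate alone read at 355 nm excitation and 520 nm emission; signal is fluorescence gain from T0 to T4 after four hours at room temperature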
Starred values were filed as active, the others as inactive; i = inactive; / = no result given. Shown are actives, neighbours in structure and some others; about 7% of the full set was active somewhere.

SMILES	ADAM10 inh	rCAG RNA binder	ADAM17 inh	NR3A LBD binder	AHR activator	proKLK7 act	KLK7 act conf	EDANS-DABCYL int	others
CCc1c(C)c(C#N)c2nc3ccccc3n2c1NCCCN(C)C	-106.3	0.5	-29.4	/	/	4.2	/	/
COc1ccc(S[C@]2(C(=O)N3CCN(c4ncccn4)CC3)CC(=O)N(P(=O)(OC)OC)[C@@H]2c2ccc(OC)cc2)cc1	-1.7	2.1	1.8	/	/	0.0	/	/
CCOC(=O)[C@@]12CCC3=C1N(CCC3)C(=O)[C@H](CC(=O)N1CCCC1)C2	-2.4	1.1	-2.5	/	/	0.0	/	/
CCCCN(CC)CCCNC(=O)c1cc2cc3ccc(OC)cc3nc2o1	i	10.4	i	1.8	6.8	62.7*	58.3*	72.2*
N=c1c2c(ncn1Cc1ccco1)Oc1cc(O)ccc1C2c1ccccc1 (stereo not given)	1.6	4.0	-1.2	-4.9	-0.8	0.2	/	/
CCc1cc(=O)oc2cc(OC(C)=O)cc(OC(C)=O)c12	i	0.4	i	2.5	1.9	78.9*	486.3*	533.5*
CCOC(=O)CN1C(=O)[C@]2(OCCC=C[C@H]2C)c2ccccc21	-12.6	0.0	-6.4	/	/	-0.1	/	/
COc1ccc(-n2nc3ccc(N)cc3n2)cc1Cl	-289.8	18.6	-118.9	-6.1	13.0	52.7*	75.1*	75.4*
COc1ccc(-c2nnc(SCC(=O)NN=C(C)c3cccc4ccccc34)n2-c2ccccc2)cc1	7.2	5.3	1.6	/	/	0.3	/	/
Cn1cc(C2CC(c3ccccc3)=NN2C(=O)c2ccccc2)c2ccccc21 (stereo not given)	-2.2	1.5	-3.9	-1.1	30.1	-0.5	/	/
COc1cccc(C2C(C#N)=C(C)NC3=C2C(=O)CC(C)(C)C3)c1 (stereo not given)	i	-3.1	i	-6.1	1.5	25.1*	17.6*	34.1*
CC(=O)Nc1ccc(NC(=O)c2cc(-c3ccc(F)cc3C)n[nH]2)cc1	-1.8	-0.9	-1.5	/	/	0.2	/	/
Cn1c(C(=O)NCc2ccccn2)cc2c(=O)n3ccccc3nc21	i	0.4	i	-3.3	-2.4	52.5*	66.3*	67.5*
Cc1nn(-c2ccccc2)c(Cl)c1/C=N/NC(N)=O	5.3	1.6	0.5	-2.1	0.2	-0.3	/	/
CCCCCCCCN1C(=O)[C@@H](CC(=O)N2CCOCC2)C[C@@]2(C(=O)OC)C1=C[C@H](C(C)C)O[C@@H]2C1CC1	7.9	1.1	6.0	/	/	0.6	/	/
CCOC1=C2[C@H](c3ccccc3)N(S(=O)(=O)c3ccc(C)cc3)[C@H](C(C)C)[C@H]2C(C#N)(C#N)C(C#N)(C#N)C1	16.1	25.8	3.0	/	/	-1.3	/	/
Cc1ccc2cc3c(NC(=O)C(C)C)nn(C)c3nc2c1	-34.6	-1.3	-5.7	-0.5	66.1*	15.4*	-8.8	-0.9
CN1c2ccccc2Oc2nnc(Cl)cc21	i	2.6	-206.4	-2.5	-9.6	13.2*	28.4*	34.1*
CCOCCCn1c(=S)[nH]c2cc(C(=O)NC3CCCC(C)C3C)ccc2c1=O (stereo not given)	2.1	0.3	-1.4	-5.5	1.3	0.5	/	/
Cc1ccc(S(=O)(=O)N2[C@@H](c3ccc(Cl)c(Cl)c3)C(C(=O)O)=C[C@H]2C(C)(C)C)cc1	/	/	/	-4.4	0.9	/	/	/
Cc1nnsc1-c1nc2ccccc2[nH]1	i	0.8	-246.7	4.2	16.2	32.0*	31.1*	45.0*
CCOC(=O)c1cnn(-c2sc(C(=O)OCC)c(C)c2C(=O)OCC)c1N	-31.5	13.1	-9.2	-3.4	2.0	18.1*	0.9	1.0
COc1ccc(NC(=O)c2cc3c(=O)n4ccccc4nc3n2C)c(OC)c1	-3.9	0.5	-6.3	-0.4	-5.9	-6.4	/	/
CCOC(=O)C1CCN(c2cc3c(cc2NC(=O)c2cc(OC)ccc2Br)n(C)c(=O)n3C)CC1	-69.6	-3.8	-18.8	1.7	1.2	19.5*	24.8*	30.5*
COCCn1c(N)c(C#N)c2nc3ccccc3nc21	i	2.7	i	-1.9	9.6	62.2*	59.8*	72.4*
SMILES	ADAM10 inh	rCAG RNA binder	ADAM17 inh	NR3A LBD binder	AHR activator	proKLK7 act	KLK7 act conf	EDANS-DABCYL int	others
O=C(N[C@@H](Cc1cccnc1)C(=O)N1CCC[C@H]1C(=O)NC1CCCC1)c1cccs1	-13.8	2.3	-4.0	/	/	-0.3	/	/
Cc1ccc(S(=O)(=O)NN2C(=O)c3ccccc3NC2(C)C)cc1	i	0.2	-158.1	-6.8	-2.2	49.4*	49.6*	42.6*
CCc1cc2c(CN3CCN(Cc4ccccc4)CC3)cc(=O)oc2cc1O	i	-4.2	i	-5.1	/	62.0*	21.1*	-15.0	EDANS interf=>69.5
CNC(=S)NNC(=O)c1sc2cc(C(F)(F)F)cnc2c1-c1cccnc1	-417.2	13.6	-140.0	-3.0	-0.2	13.8*	15.7*	22.0*
CN1C=CC2=C(C#N)C(N)C(C#N)(C#N)[C@H](c3ccccc3)[C@H]2C1 (stereo not given in full)	i	-13.3	-224.2	-1.6	5.0	38.9*	22.0*	18.1*	EDANS interf=>69.5
O=C1c2ccccc2NC(c2ccccc2)N1CCCN1CCOCC1 (stereo not given)	-479.0	-4.5	-219.1	-0.1	7.8	14.7*	12.1	10.4*
CC1=NN(C(N)=S)C(=O)C1N=Nc1ccc(Cl)cc1 (stereo not given)	5.3	3.9	-2.6	-1.0	/	0.7	/	/
CCCCc1cc(=O)oc2c(CN3CCN(C)CC3)c(O)ccc12	i	-8.8	i	2.7	3.5	52.7*	70.5*	74.5*
CC1(C)Oc2ccc(C(=O)NCCCN3CCCC3)cc2NC1=O	2.1	3.5	1.3	/	/	-0.2	/	/
COc1ccc(CNCc2c(O)c(Cl)cc3c(C)c(C)c(=O)oc23)c(OC)c1	i	0.9	i	1.4	6.2	31.9*	74.3*	77.7*
COCCCNC(=O)C[C@H]1C[C@H](C(=O)N(C(C)C)C(C)C)[C@@]2(C)c3[nH]c4cc(-c5ccco5)ccc4c3CCN2C1=O	i	5.3	-141.8	-2.6	/	137.1*	151.5*	146.4*
COCC1CCN(Cc2c(C(=O)N3CCc4ccccc4C3)nc3ccc(Cl)cn23)C1 (stereo not given)	-25.8	-1.6	-7.6	-3.1	/	-0.4	/	/
Oc1ccc(C[C@@H]2CNCCN2CCC23CC4CC(CC(C4)C2)C3)cc1	-2.0	11.2	1.0	0.8	2.7	0.8	/	/
Oc1ccc(C[C@H]2CN([C@@H](Cc3ccc(O)cc3)CN3CCC[C@@H]3CN3C(=S)NC[C@@H]3Cc3ccccc3)C(=S)N2CCc2ccccc2)cc1	7.6	12.8	3.3	/	/	-0.4	/	/
